Results reported in PubChem BioAssay (NCI).
“And” between values parts separate entries of the source, which are not always exact repeats. Equal entries are not always repeated. The panel holds about 83,000 compounds, 20% with a hit somewhere; the sample as a whole holds those more often.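 96-well plates, one dose, 48 hours. Percent growth reported; active if below 10.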 The source made the active and inactive calls.

Tests used:
Assay in all cases: NCI-60 one-dose screen, 48 h (100 = growth as untreated, 0 = no growth, -100 = all killed)
[1] = system: SK-MEL-2 melanoma; conditions: 10 µM
[2] = system: EKVX NSCLC; conditions: 10 µM
[3] = system: SN12C renal; conditions: 10 µM
[4] = system: UO-31 renal; conditions: 10 µM
[5] = system: TK-10 renal
[6] = system: ACHN renal; conditions: 10 µM
[7] = system: CAKI-1 renal; conditions: 10 µM
[8] = system: A498 renal; conditions: 10 µM
[9] = system: CCRF-CEM leukemia; conditions: 10 µM
[10] = system: MOLT-4 leukemia; conditions: 10 µM

Measured: growth

Nc1ccc(N)c([N+](=O)[O-])c1
inactive: [1] 115% | [2] 110% | [3] 97.8% | [4] 88.2% | [5]; 10 µM unless noted 130% | [6] 102% | [7] 106% | [8] 100% | [9] 107% | [10] 104%

OC(c1ccccn1)C(O)c1ccccn1 (stereo unspecified)
inactive: [1] 108% | [2] 124% | [3] 91.5% | [4] 89% | [5]; 10 µM unless noted 108% | [6] 98.2% | [7] 116% | [8] 95.9% | [9] 104% | [10] 95.1%

CCCCC1C(=O)N(c2ccccc2)N(c2ccccc2)C1=O
inactive: [1] 98.7% | [2] 105% | [3] 96.2% | [4] 90.4% | [5]; 10 µM unless noted 103% | [6] 102% | [7] 103% | [8] 125% | [9] 95.8% | [10] 107%

O=[N+]([O-])c1ccc(O)c(S(=O)(=O)O)c1
inactive: [1] 108% | [2] 105% | [3] 90.2% | [4] 116% | [5]; 10 µM unless noted 121% | [6] 95.2% | [7] 95.9% | [8] 114% | [9] 102% | [10] 98.4%

Oc1ccc(O)cc1
inactive: [1] 104% | [2] 113% | [3] 106% | [4] 82% | [5]; 10 µM unless noted 128% | [6] 85.4% | [7] 97.9% | [8] 115% | [9] 62.7% | [10] 78.6%

Cc1ccc(O)c(C(=O)c2ccccc2)c1
inactive: [1] 107% | [2] 103% | [3] 100% | [4] 97.2% | [5]; 10 µM unless noted 111% | [6] 104% | [7] 104% | [8] 78.7% | [9] 55.8% | [10] 112%

O=C(CCNNC(=O)c1ccncc1)NCc1ccccc1
active: [9] 5.43%
inactive: [1] 94.3% | [2] 106% | [3] 97.1% | [4] 91.3% | [5]; 10 µM unless noted 133% | [6] 93% | [7] 109% | [8] 110% | [10] 99%

O=C(c1ccccc1)C1CCC1
inactive: [1] 96.7% | [2] 105% | [3] 89.2% | [4] 76.1% | [5]; 10 µM unless noted 93.4% | [6] 106% | [7] 98.5% | [8] 103% | [9] 88.6% | [10] 91.3%

Cc1nc2ccccc2c2nnc(SCC(=O)N(Cc3ccccc3)c3ccccc3)n12
active: [8] -16.6%
inactive: [1] 51.2% | [2] 76.6% | [3] 100% | [4] 89% | [5]; 10 µM unless noted 189% | [6] 92.8% | [7] 71.3% | [9] 85.4% | [10] 93.1%

Cc1cc(N)c(S(=O)(=O)O)c(N)c1
inactive: [1] 109% | [2] 98.9% | [3] 93.8% | [4] 79.1% | [5]; 10 µM unless noted 105% | [6] 100% | [7] 90.1% | [8] 101% | [9] 98.1%
active: [10] 5.11%

S=C1CCCCCN1
inactive: [1] 105% | [2] 98.1% | [3] 100% | [4] 82.5% | [5]; 10 µM unless noted 109% | [6] 99.1% | [7] 93.9% | [8] 101% | [9] 107% | [10] 111%

CC12CC3CC1C(C(=O)O2)C3C(=O)O (stereo unspecified)
inactive: [1] 94.7% | [2] 105% | [3] 105% | [4] 93.5% | [5]; 10 µM unless noted 94.5% | [6] 105% | [7] 102% | [8] 106% | [9] 101% | [10] 100%

[O-][N+](=Nc1cccc(Cl)c1)c1cccc(Cl)c1
inactive: [1] 112% | [2] 88.8% | [3] 93% | [4] 72.8% | [5]; 10 µM unless noted 108% | [6] 94.3% | [7] 96.4% | [8] 103% | [9] 111% | [10] 125%

CN1C(=O)CN2CCc3ccccc3C2c2cc(Cl)ccc21 (stereo unspecified)
inactive: [1] 81.7% | [2] 91.5% | [3] 85.1% | [4] 74.3% | [5]; 10 µM unless noted 111% | [6] 93.6% | [7] 81% | [8] 54.5% | [9] 93.6% | [10] 105%

S=c1nn[nH]c2ccccc12
inactive: [1] 102% | [2] 117% | [3] 93.4% | [4] 67.1% | [5]; 10 µM unless noted 109% | [6] 93.2% | [7] 98.3% | [8] 109% | [9] 111% | [10] 108%

CC(C)=NNc1ccc([N+](=O)[O-])cc1[N+](=O)[O-]
inactive: [1] 113% | [2] 74% | [3] 84.4% | [4] 61.3% | [5]; 10 µM unless noted 96.9% | [6] 64.8% | [7] 53.9% | [8] 74.5% | [9] 42.2%

CCOC(=O)CCCC(=O)OCC
inactive: [1] 111% | [2] 108% | [3] 114% | [4] 89.7% | [5]; 10 µM unless noted 101% | [6] 105% | [7] 95.2% | [8] 92.1% | [9] 110% | [10] 101%

O=C(NC1CCCCC1)OCc1c(COC(=O)NC2CCCCC2)c(-c2ccc(Cl)c(Cl)c2)n2c1CCC2
active: [1] -9.91% | [4] -13.6% | [6] 5.4% | [7] 8.84% | [8] -67.7%
inactive: [2] 60.5% | [3] 22.3% | [5]; 10 µM unless noted 35.2% | [9] 32.9%

Nc1ccc(C(=O)c2ccc(N)c(Br)c2)cc1Br
inactive: [2] 50.9% | [3] 29.2% | [4] 58.8% | [5]; 10 µM unless noted 22.5% | [6] 33.4% | [7] 42.9% | [8] 28.6% | [9] 13.4% | [10] 35.5%
active: [1] 8.1%

CCOC(=O)/C(C#N)=C/c1cccc(C)c1
inactive: [1] 106% | [2] 98.9% | [3] 103% | [4] 88.9% | [5]; 10 µM unless noted 98% | [6] 98.9% | [7] 69.5% | [8] 101%

O=C(CCl)Nc1ccc2c(c1)C(=O)c1ccc(NC(=O)CCl)cc1C2=O
inactive: [8] 12.4%
active: [1] -38.8% | [2] -15.2% | [3] -49.5% | [4] -95.5% | [5]; 10 µM unless noted 3% | [6] -65.7% | [7] -88.7% | [9] -46.9% | [10] -31.8%

CCOc1ccccc1/C=N/Nc1nc2ccccc2o1
inactive: [1] 91.3% | [2] 101% | [3] 92.2% | [4] 86.5% | [5]; 10 µM unless noted 104% | [6] 103% | [7] 110% | [8] 92.1% | [9] 95.8% | [10] 81.7%

Nc1ccc(N=Nc2ccc(S(=O)(=O)O)cc2)c2ccccc12
inactive: [1] 102% | [2] 89.7% | [3] 104% | [4] 65.2% | [5]; 10 µM unless noted 140% | [6] 99.2% | [7] 91.5% | [8] 126% | [9] 102% | [10] 88.9%

CC(=O)OCC1=CC2OC(=O)C3=COC(OC4OC(CO)C(O)C(O)C4O)C1C32 (stereo unspecified)
inactive: [1] 138% | [2] 101% | [3] 101% | [4] 96.7% | [5]; 10 µM 113% | [5]; 100 µM 81% and 93.8% | [6] 111% | [7] 101% | [9] 104% | [10] 141%

CCCCC/C=N/Nc1nc(C)cc(=O)[nH]1
inactive: [1] 121% | [2] 91.4% | [3] 97.4% | [4] 92.1% | [5]; 10 µM unless noted 108% | [6] 102% | [7] 88.3% | [8] 96.2% | [9] 105% | [10] 95.3%

Cc1cccc([N+](=O)[O-])c1Cl
inactive: [1] 109% | [2] 96.8% | [3] 106% | [4] 87.3% | [5]; 10 µM unless noted 119% | [6] 97.4% | [7] 92.3% | [8] 94.5% | [9] 99% | [10] 122%

C=C1CC/C=C(\C)C(=O)C[C@@H]2[C@@H]1CC2(C)C
active: [5]; 100 µM -73.6%
inactive: [1] 102% | [2] 104% | [3] 114% | [4] 88.3% | [5]; 10 µM 123% | [6] 102% | [8] 85% | [9] 69.3% | [10] 93.5%

COc1ccc2c(NCCCCCCCCNc3c4ccccc4nc4cc(OC)ccc34)c3ccccc3nc2c1
active: [1] -67.3% | [2] -79.6% | [3] -92.7% | [4] -76.2% | [5]; 10 µM unless noted -72.9% | [6] -100% | [7] -100% | [8] -88.6% | [9] -42.4% | [10] -85.7%

Oc1ccc(N=Nc2ccc(Br)cc2)c(O)c1
inactive: [2] 47.4% | [3] 54.1% | [4] 30.3% | [5]; 10 µM unless noted 39.2% | [6] 49.8% | [8] 23.5% | [10] 21.2%
active: [1] -5.42% | [7] 3.01% | [9] -20%

CCOC(=O)C(CCC(C)C)C(=O)OCC
inactive: [1] 97.5% | [2] 99.3% | [3] 109% | [4] 84.7% | [5]; 10 µM unless noted 86.8% | [6] 101% | [7] 100% | [8] 91.3% | [9] 99.9% | [10] 83.8%
